SMARCA2 activ – activators of SMARCA2 function. 370,000 tested, 1% active. MG213 cells, MMTV-luciferase reporter, dexamethasone, overnight. activation, % at 9.1 µM. AID 652017; in the data active = activation above about 7.8%
JMJD2C inh – blocks human GASC-1 demethylase activity; inhibition, % at 2.35 µM; Q9H3R0; GST-JMJD2C(1-420) H3K9me3 demethylation, DELFIA europium; 330,000 tested, 0.069% active;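 active = more than half of a compound's replicate wells show inhibition beyond 50%, single wells judged on their own value; inconclusive = some, but no more than half, of replicates pass 50% inhibition; inactive = no replicate passes 50% inhibition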;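 note: signal counts dimethyl H3K9 product captured on neutravidin plate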
Target sequence (Q9H3R0 1-420 limits assumed): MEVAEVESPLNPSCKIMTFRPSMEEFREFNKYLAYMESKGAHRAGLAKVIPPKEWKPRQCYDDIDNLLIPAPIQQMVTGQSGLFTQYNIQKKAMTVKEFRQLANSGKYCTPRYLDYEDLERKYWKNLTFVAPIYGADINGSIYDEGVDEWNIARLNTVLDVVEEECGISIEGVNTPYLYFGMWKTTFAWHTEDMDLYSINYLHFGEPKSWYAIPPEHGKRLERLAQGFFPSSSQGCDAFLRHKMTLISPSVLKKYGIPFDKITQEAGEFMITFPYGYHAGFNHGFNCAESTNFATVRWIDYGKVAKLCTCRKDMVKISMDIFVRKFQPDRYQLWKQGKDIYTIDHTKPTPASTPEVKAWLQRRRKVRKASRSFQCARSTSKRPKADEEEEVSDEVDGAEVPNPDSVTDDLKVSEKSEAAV
MIN6 prolif-1 – inducers of beta-cell replication in MIN6 cells. MIN6 cells proliferation, ATPlite luminescence, 48 h; cells starved in 0.2% serum; 100% = growth in 10% serum. proliferation, % at 10 µM. 330,000 tested, 0.29% active. AID 2380;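 active = compounds whose signal lies at least 3.5 SD above the mean of all wells on their plate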
ALR inh – blocks human ALR sulfhydryl oxidase activity | P55789 | purified ALR, DTT oxidation, H2O2 HRP-luminol luminescence | inhibition, % (concentration not given with the values) | 290,000 tested, 3.8% active;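 active = mean replicate inhibition above about 79%, with every replicate also reaching it, limit read from the data; inconclusive = only one of the two criteria met; inactive = mean below limit and not every replicate reaching it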
Target sequence (P55789 whole entry, looked up): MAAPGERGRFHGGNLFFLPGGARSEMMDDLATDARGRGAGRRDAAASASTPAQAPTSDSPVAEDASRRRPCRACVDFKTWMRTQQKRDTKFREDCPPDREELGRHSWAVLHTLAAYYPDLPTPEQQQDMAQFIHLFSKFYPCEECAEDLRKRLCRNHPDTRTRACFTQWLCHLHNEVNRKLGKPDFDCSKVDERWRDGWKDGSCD
PfM18AAP inh – blocks P. falciparum M18 aspartyl aminopeptidase. recombinant PfM18AAP, H-Glu-NHMec fluorogenic cleavage. inhibition, % at 7.35 µM. 290,000 tested, 1.2% active. AID 1822;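 active = inhibition above the campaign mean inhibition over all tested compounds plus 3 SD, cut at about 28% in these data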
Granule exo inh – lytic granule exocytosis inhibition; TALL-104 LAMP-1 surface exposure, flow cytometry; cells stimulated with thapsigargin and PMA; inhibition, % at 10 µM; 360,000 tested, 0.66% active; AID 651702;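 active = inhibition above about 55%, limit read from the data; inconclusive = no clear call, values can overlap the other calls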
MIN6 prolif-2 – MIN6 beta-cell replication induction, confirmed; proliferation increase, % at 50 µM; MIN6 beta-cell proliferation, ATPlite luminescence, 48 h; cells kept in 0.2% serum; scaled between 0.2% and 10% serum; 920 tested, under 10 active; shares compounds with MIN6 prolif-1;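 active = proliferation increase above 40% at any of the four tested concentrations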
Large screens that a line does not name were inactive (follow-up assays come after a bar, where shown). This is a sample that favours compounds with a hit; in the whole collection about 5.4% have one here.

CC(C)Nc1nc(NC(C)(C)C)nc(Oc2ccc(=O)n(-c3ccccc3)n2)n1	MIN6 prolif-1 7.5 | MIN6 prolif-2 inactive
O=C(CCC1CCCCC1)Nc1ccccc1-c1ccccc1	none
CC(=O)Nc1cc(C(=O)N(C)Cc2ccccc2)ccc1S(=O)(=O)c1ccc(C)cc1	MIN6 prolif-1 13 (no result: ALR inh) | MIN6 prolif-2 inactive
CCOc1ccc2nc(SCC(=O)Nc3ccc4c(c3)OCCO4)[nH]c2c1	none
O=S(=O)(CS(=O)(=O)c1ccccc1Br)c1ccccc1Br	none (no result: JMJD2C inh, MIN6 prolif-1, ALR inh, PfM18AAP inh, Granule exo inh)
CN(CCc1ccccn1)C(=O)c1ccc2c(c1)ncn2C1CCCCC1	none (no result: JMJD2C inh, MIN6 prolif-1, ALR inh, PfM18AAP inh, Granule exo inh)
CCCCOC(=O)c1ccc(N)cc1	none
COC(=O)C1CN(Cc2cn(Cc3ccc(C)cc3)nn2)CCS(=O)(=O)N1Cc1ccc(F)cc1 (configuration not stated)	none (no result: JMJD2C inh, MIN6 prolif-1, ALR inh, PfM18AAP inh, Granule exo inh)
CCCC(=O)N1CCC[C@]2(CC[C@H](CCC(C)=O)O2)C1	none (no result: JMJD2C inh, MIN6 prolif-1, ALR inh, PfM18AAP inh, Granule exo inh)
O[C@H](COc1ccc(C(F)(F)F)cc1)CN1CCC(C(O)(c2ccccc2)c2ccccc2)CC1	none (no result: JMJD2C inh, MIN6 prolif-1, ALR inh, PfM18AAP inh, Granule exo inh)
Nc1ccccc1NC1=CC(=O)CC(c2ccccc2)C1 (configuration not stated)	none (no result: SMARCA2 activ, Granule exo inh)
CCNC(=O)C[C@@H]1C=C[C@@H](NS(=O)(=O)c2ccc(F)cc2)[C@@H](CO)O1	none (no result: JMJD2C inh, MIN6 prolif-1, ALR inh, PfM18AAP inh)
O=C(COC(=O)c1ccc2[nH]c3c(c2c1)CCCC3)Nc1ccccc1Cl	MIN6 prolif-1 9.6 | MIN6 prolif-2 inactive
C=C(C)[C@@H]1CC2=C(OC)C(CC=C(C)C)(CC=C(C)C)C(=O)C(C(=O)c3ccccc3)=C2O1	none (no result: JMJD2C inh, MIN6 prolif-1, ALR inh, PfM18AAP inh, Granule exo inh)
Nc1cc(S(=O)(=O)C(F)(F)F)ccc1C(=O)O	none
CC(C)[C@H](N)C(=O)N[C@H](C(=O)N1CCC2CCN(Cc3ccccc3)CC21)C(C)C (some centres not stated)	none (no result: JMJD2C inh, MIN6 prolif-1, ALR inh, PfM18AAP inh, Granule exo inh)
O=C(NC1CCCCC1)C1CCC(=O)N(C2CC2)C1 (configuration not stated)	MIN6 prolif-1 11 | MIN6 prolif-2 inactive
Cc1c(C(=O)NC2CC2)oc2ccccc12	none (no result: PfM18AAP inh)
CS(=O)(=O)N1CCC(C(=O)Nc2ccc(F)cc2F)CC1	MIN6 prolif-1 5.7 | MIN6 prolif-2 inactive
Cc1cc(=O)n2[nH]c(SCc3ccccc3)nc2n1	MIN6 prolif-1 8.3 | MIN6 prolif-2 inactive
CCOC(=O)C1=C(COC(=O)c2sccc2C)NC(=O)NC1C (configuration not stated)	MIN6 prolif-1 11 (no result: PfM18AAP inh) | MIN6 prolif-2 inactive
Cc1ccc(/C=N/NC(=O)CSc2nc3ccccc3s2)o1	MIN6 prolif-1 0.0 | MIN6 prolif-2 inactive
CCn1c(=O)c2cc(C(=O)N(C)c3ccc(OC)cc3OC)sc2c2ccccc21	MIN6 prolif-1 6.7 | MIN6 prolif-2 inactive
COc1ccc(-c2cc(NC(=O)Cc3c(C)[nH]c4ccccc34)ccc2Nc2cccnc2)cc1F	none (no result: JMJD2C inh, MIN6 prolif-1, ALR inh, PfM18AAP inh, Granule exo inh)
Cc1cccc(-c2cccc3c4c([nH]c23)[C@@H]2C[C@H](N(C)C(=O)c3ccco3)[C@H]([C@H](C)O)C(=O)N2CC4)c1	none (no result: JMJD2C inh, MIN6 prolif-1, ALR inh, PfM18AAP inh, Granule exo inh)
O=C(CSc1nnc(-c2cccc(Cl)c2)n1Cc1ccco1)Nc1ccc2c(c1)OCO2	none (no result: JMJD2C inh, MIN6 prolif-1, ALR inh, PfM18AAP inh, Granule exo inh)
Nc1ccc(C2(c3ccc(N)cc3)C(=O)Nc3ccccc32)cc1	none
O=C(NCc1ccccc1)[C@@H]1CCCN1C(=O)[C@H]1CCCN1C(=O)c1c(F)cccc1F	none (no result: JMJD2C inh, MIN6 prolif-1, ALR inh, PfM18AAP inh, Granule exo inh)
Cc1cc(=O)n(Cc2ccccc2)c2ccccc12	MIN6 prolif-1 9.2 | MIN6 prolif-2 inactive
COc1cc(C)nc(Oc2ccc(OCc3ccccc3)nn2)n1	none (no result: ALR inh)
O=C(CNC(=O)c1ccccc1Cl)Nc1ccc(F)cc1	MIN6 prolif-1 7.0 | MIN6 prolif-2 inactive
CCOC(=O)c1oc2cccc(O)c2c1C	none
COc1ccc(OC)c(C(=O)CSc2nccc(-c3ccc(Br)cc3)n2)c1	MIN6 prolif-1 5.6 | MIN6 prolif-2 inactive
O=C(CSCc1ccccc1)N1CCN(Cc2ccc3c(c2)OCO3)CC1	none
Cc1ccc(OCCNC(=O)CNC(=O)c2ccc3c(c2)OCO3)cc1	MIN6 prolif-1 11 (no result: PfM18AAP inh) | MIN6 prolif-2 inactive
COc1ccc(S(=O)(=O)N2CCCC(c3cc(C(=O)NCc4cccnc4)no3)C2)cc1 (configuration not stated)	none (no result: JMJD2C inh, MIN6 prolif-1, ALR inh, PfM18AAP inh)
CCC(=O)NCC[C@@H]1CCc2ccc3c(c21)CCO3	none (no result: JMJD2C inh, MIN6 prolif-1, ALR inh, PfM18AAP inh, Granule exo inh)
O=C(C[C@H]1C[C@@H]2c3cc(NC(=O)Nc4ccccc4F)ccc3O[C@@H]2[C@H](CO)O1)NCc1ccccn1	none (no result: JMJD2C inh, MIN6 prolif-1, ALR inh, PfM18AAP inh)
CCOc1ccc(Nc2nc(C)cc(C)c2C#N)cc1	MIN6 prolif-1 6.3 | MIN6 prolif-2 inactive
CCn1c(C)nc2cc(C(=O)N/N=C/c3ccc(OC)cc3)ccc21	MIN6 prolif-1 7.8 | MIN6 prolif-2 inactive
CCCN1Cc2cccc(C(=O)Nc3ccc4c(c3)OCO4)c2C1=O	MIN6 prolif-1 11 | MIN6 prolif-2 inactive
COC[C@H]1O[C@]2(c3ccccc3)CO[C@H]1[C@@H](/C=C/c1ccccc1)C2	none (no result: JMJD2C inh, MIN6 prolif-1, ALR inh, PfM18AAP inh, Granule exo inh)
CC1(C)OC(=O)C(=CNCC(O)c2ccccc2)C(=O)O1 (configuration not stated)	none
OCC[C@@H]1C[C@@H](O)[C@H](O)[C@]2(CCCc3ccccc3O2)O1	MIN6 prolif-1 14 | MIN6 prolif-2 inactive
CCCCc1n[nH]c2c1/C(=N/OCC)CC(C)(C)C2	MIN6 prolif-1 9.1 | MIN6 prolif-2 inactive
COc1ccccc1N(C(=O)c1ccco1)C(C(=O)NC1CCCC1)c1cccs1 (configuration not stated)	MIN6 prolif-1 0.0 | MIN6 prolif-2 inactive
CCN(CC)CCC(c1ccc(OC)cc1)c1c(O)cc(OC)cc1OC (configuration not stated)	none (no result: ALR inh, PfM18AAP inh)
COc1ccc(C2(C)NC(=O)N(Cc3cc(Cl)cc4c3OCOC4)C2=O)cc1OC (configuration not stated)	MIN6 prolif-1 15 | MIN6 prolif-2 inactive
CCc1nnc(NC(=O)COc2ccccc2[N+](=O)[O-])s1	MIN6 prolif-1 4.6 | MIN6 prolif-2 inactive
Cc1ccc(C)c(NNC(=O)C(=O)NNc2cc(C)ccc2C)c1	none
COc1ccc(C(=O)C(=O)N2CCN(C(=O)c3cc(C(F)(F)F)cc(C(F)(F)F)c3)CC2)cc1OC	none (no result: JMJD2C inh, MIN6 prolif-1, ALR inh, PfM18AAP inh, Granule exo inh)
CCCCCCCCN1C(=O)[C@@H](CC(=O)N2CCC(c3ccccc3)CC2)C[C@@]2(C(=O)OC)C1=C[C@H](C(C)(C)C)O[C@@H]2C	none (no result: JMJD2C inh, MIN6 prolif-1, ALR inh, PfM18AAP inh, Granule exo inh)
O=S(=O)(c1ccc(Oc2ccc(Cl)cc2)nc1)N1CCOCC1	none (no result: PfM18AAP inh)
COC(=O)CCc1nc2ccccc2[nH]c1=O	none
CC(=O)c1cccc(NC(=O)CSc2nc(C3CC3)nc3ccccc23)c1	MIN6 prolif-1 0.0 | MIN6 prolif-2 inactive
CCOC(=O)C1=C(COC(=O)/C=C/c2ccccc2)NC(=O)NC1C (configuration not stated)	MIN6 prolif-1 12 (no result: PfM18AAP inh) | MIN6 prolif-2 inactive
CC(=O)Nc1n[nH]c(S(=O)(=O)Cc2ccc(Cl)cc2Cl)n1	MIN6 prolif-1 8.0 | MIN6 prolif-2 inactive
COc1ccc(NC(=O)CSc2ccccc2)cc1S(=O)(=O)N1CCCCC1	MIN6 prolif-1 4.7 | MIN6 prolif-2 inactive
COc1cc(-c2noc(C)c2C#CC2(O)CCCCC2)cc(OC)c1OC	MIN6 prolif-1 12 | MIN6 prolif-2 inactive
CCCN1Cc2cccc(C(=O)Nc3ccc(CC)cc3)c2C1=O	MIN6 prolif-1 7.1 | MIN6 prolif-2 inactive
COC(=O)C1(C(=O)OC)c2cc3c(cc2CN(S(=O)(=O)c2ccc(C)cc2)C1CC(C)=O)OCO3 (configuration not stated)	none (no result: JMJD2C inh, MIN6 prolif-1, ALR inh, PfM18AAP inh)
